In the supplement of paper PMC6555819:

System: VDR homodimer (NR concentration 270 nM)
Assay: PBM binding z-score (relative to random genomic background probes); higher = stronger binding; sequences stand for … in GC…GCGATTGACAGCGTAGAATGAAGG
Summary of the method: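 Each nuclear receptor dimer, without ligand, was incubated for 1 h on custom Agilent 4×180K protein-binding microarrays. Binding was detected with antibodies against each partner (one per run), and scanned fluorescence was regression-normalized. The binding z-scores are referenced to random human genomic background probes.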

Sequence | PBM binding z-score
TCAGACAGGTGAAGGTAACTCAAGTACGCAGTCG | 0.389
TCGAGTAGGTTAGTCGGGGCAGTCAGCCAACATA | -0.321
ACTCGGAGGACAAAGGCCAGAGCTACGCCAGTGA | -0.537
CCTGCTAGGTCAATGGGCAGCTAAAGCAGCTCGC | -0.152
TGAACGAGGTTATAAGATCAGGGAACGTTGCAAA | 0.372
ACTAGCAGGCCAAGTTTGAGTCACTCAAACAAAG | -0.27
ATCTCTAGGTAACCAGGTTCAGTGAATGCCGAAC | 2.53
AGAGTGAGGTTATTAAGATCAGGGAATTGCGGTC | 1.97
CCTAGCAGGGCAGGGTCACTCAAGCATTTCGCTT | 1.75
TTACCAAGGTGAAAGGTAGTTGATGCACGCCTTG | -0.225
CCTGCTAGGTTATGGTCAGCTAATCTACAGTATG | -0.337
ACCGAAAGGTCGTGAGGTGAGTATACAGAAAGGC | 0.625
ACAGACAGGTGGTGAAGGTAACTCAGGCTATCAT | -0.381
ACTAGTTGGTCAGCTGAGGTCACCCACAATTCGG | 3.57
GGTTGTAGATCAAGGTTAAGAAAGACTAAGCTAA | 0.584
GTACCAAGGGGAATAGGTCGTTGATGAGTAGGCG | 0.49
CCTTACGGGTCACTCCAGCTTATAGCATCGGAGT | 0.747
